Shiga toxin inh: blocks Shiga toxin action in Vero cells | Vero cells, Shiga toxin protein synthesis inhibition reporter | inhibition, % at 38.7 µM | 290,000 compounds, 9.2% hits; in the data active = inhibition mostly above about 28%, no sharp cut-off; inactive = mostly below about 43%; note: 0% is about no effect
NS1 function inh: blocks influenza NS1 protein function | Potency, µM (doses to about 46.1 µM), for inactives: at the highest dose activity, positive = more growth | 270,000 compounds, 0.4% hits | AID 2326; note: potency is the fitted concentration of half-maximal effect; actives are rising curves; nearly all actives have a fitted effect of over 50% in size
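Compounds were scored for reversing the slow growth caused by influenza A NS1 in S. cerevisiae, measured by optical density at 600 nm. Assay medium contained 2% galactose at pH 6.0; NS1-free yeast of the same strain were the positive control.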
SARS PLP yeast: SARS-CoV PLP inhibition in yeast. 330,000 compounds, 0.19% hits. Potency, µM (series often up to 32.9 µM), for the others: top-dose activity, positive = growth rescue, actives largely listed as activators. S. cerevisiae expressing SARS-CoV PLpro, growth rescue; note: potency is the fitted concentration of half-maximal effect; 0% is about no effect; nearly all actives have a fitted effect of over 55% in size
Cycloheximide cs: counter-screen hit for Shiga toxin inhibitors, cycloheximide; cell reporter, cycloheximide protein synthesis inhibition counterscreen; max response, %; 300,000 compounds, 12% hits; in the data active = max response mostly above about 13%, no sharp cut-off; inactive = mostly below about 14%; note: read at 38.3 µM for the half of the compounds with a filed dose; 0% is about no effect
* marks the source's active call; other numbers are inactive results; ? = inconclusive; nt = no result shown; + = active, no number; [ ] = dose if it differs, or a comment. A selection: hits, their analogues and other compounds. The true share with any hit is near 12%. Unless noted, calls come from the whole dose curve.

SMILES	Shiga toxin inh	NS1 function inh	SARS PLP yeast	Cycloheximide cs
Cc1occc1C(=O)NN=C1C2CC3CC(C2)CC1C3	30.0*	9.4%	-3.2%	27.9*
c1ccc(-c2ccccc2OCCCN2CCOCC2)cc1	20.7	4.9%	-1.9%	27.7*
CNC(=O)c1cc(S(=O)(=O)N(C)C)ccc1Cl	-26.1	9.3%	3.5%	7.8
O=C1c2ccccc2C(=O)N1Cc1ccco1	-12.4	-0.9%[9.22 µM]	0.6%	-2.9
Cc1nnc(SCC(=O)NC(=O)Nc2ccc3c(c2)OCCO3)s1	44.7*	nt	-0.3%	30.4*
O=C(Nc1ccccc1)c1ccccc1CSc1ccccc1	nt	nt	-15.7%	nt
CN(CC(=O)Nc1ccc(F)c(F)c1F)C(=O)CCN1C(=O)C2CCCCC2C1=O (stereo unspecified)	nt	nt	5.0%	nt
COc1ccc(-c2nc(NC(=O)CSCCO)sc2C)cc1	69.5*	nt	0.9%	23.9
CCN1CCN(CC(=O)N2N=C(c3cccs3)CC2c2ccc(C)cc2)C(=O)C1=O (stereo unspecified)	8.1	-8.0%	-1.0%	8.1
CC(=O)c1ccc(N=Nc2ccc(N)cc2)cc1	55.6*	0.1%	-3.1%	28.0*
CCN(CC)c1ccc(/C=C(\C#N)C(=O)c2ccc(Br)cc2)cc1	-3.0	7.5%	-2.3%	20.2*
CCOc1nc(-c2ccccc2)ccc1-c1noc(-c2cccs2)n1	-6.7	11.2%	6.0%	-2.7
COC(=O)N/N=C/c1cc(C)n(-c2ccccc2)c1C	+	-3.0%	5.5%	23.9*
O=C(O)c1ccc(S(=O)(=O)N[C@H](Cc2ccccc2)C(=O)O)cc1	-5.5	nt	nt	-7.0
CC(C)c1cc(C(=O)Nc2cccc(Cl)c2)no1	82.3*	-65.7%	-17.4%	30.0*
COc1ccc(NC(=O)c2ccc(C)cc2)c[n+]1[O-]	31.8	2.0%	0.4%	11.7*
O=C(N=C1SC2CS(=O)(=O)CC2N1c1cccc(F)c1)C1CC1 (stereo unspecified)	-2.7	8.4%	1.1%	-0.1
O=C(NC1C=CS(=O)(=O)C1)c1sc2ccccc2c1Cl (stereo unspecified)	32.1	-6.6%	4.0%	17.3*
COc1cccc(N2C(=O)C(Cc3c[nH]c4ccccc34)NC2=S)c1 (stereo unspecified)	-12.4	20.5%	-5.3%	12.3
O=C(NCCS(=O)(=O)N1CCCCC1)c1ccc2c(c1)OCO2	nt	nt	0.5%	nt
Nc1nc(N)c(-c2cccc(C(F)(F)F)c2)c(Cc2cccc(C(F)(F)F)c2)n1	nt	2.6%	nt	nt
COc1ccc(-c2nc(C)ncc2N=Nc2ccccc2)cc1	22.9	6.6%	1.9%	19.9*
CC1CCCC(NC(=O)CSc2cccc[n+]2[O-])C1C (stereo unspecified)	nt	nt	-1.6%	nt
Cc1ccc(-c2csc(NC(=O)c3ccccc3F)c2C(=O)O)cc1	100.2*	-45.9%	-0.2%	39.3*
Cc1ccccc1NC(=S)N/N=C/c1ccc(O)cc1O	100.5*	-2.6%	1.5%	41.4*
SMILES	Shiga toxin inh	NS1 function inh	SARS PLP yeast	Cycloheximide cs
COc1ccccc1-c1nnc(SCC(=O)N2CCCCC2)o1	22.4	6.6%	3.6%	22.9*
Cc1cccc(NC(=O)Cc2noc3ccccc23)c1C	34.2*	1.8%	-6.3%	22.3
COc1ccc(-c2nc(NC(=O)c3[nH]c(C)c(C(C)=O)c3C)sc2C)cc1	68.2*	nt	0.9%	8.3
O=C(Nc1ccc(F)c([N+](=O)[O-])c1)c1cccs1	3.2	nt	1.0%	10.1
Cc1ccc(C)n1-n1c(C)nc2sc(-c3ccccc3)cc2c1=O	73.1*	-32.1%	-17.6%	44.9*
O=C(NN=C1CCCC1)c1cc(Br)ccc1O	43.4	-26.3%	-2.9%	23.0*
COc1nc(N)nc(NC23CC4CC(CC(C4)C2)C3)n1	20.6*	-41.1%	-1.8%	15.4*
Cc1cc(SCC(=O)N/N=C/c2ccc(O)c(O)c2)nc2ccccc12	-2.3	-24.4%	-7.0%	0.6
COc1cnc(SCc2ccc(Cl)cc2)nc1Cl	19.1	-72.9%	-25.1%	10.4
CCOc1ccc(/C(C)=N/NC(=O)c2nnn(-c3nonc3N)c2-c2cccs2)cc1	2.0	3.5%	-1.1%	-7.3
COc1ccccc1Nc1nc(N)nc(CN2CCOCC2)n1	3.0	3.0%	-6.5%	-1.7
CCCCCc1nnc(NC(=O)C2CCCO2)s1 (stereo unspecified)	66.8*	-5.9%	-8.8%	44.2*
CC(=O)c1cccc(NC(=O)CSc2ccc(-c3ccco3)nn2)c1	15.2	17.2%	-6.5%	3.4
Nc1ccccc1C(=O)OCc1ccc([N+](=O)[O-])cc1	76.5*	5.4%	0.4%	33.2*
CCOC(=O)C1(CCc2ccccc2)CCN(C(=O)CCc2cnn(C)c2)CC1	15.7	-9.4%	-1.1%	-0.5
Cc1cc(C)n(-c2nc(-c3ccc(Cl)cc3)cs2)n1	5.0	?	-5.5%	8.7
CCn1cc([N+](=O)[O-])c(C(=O)Nc2ccn(C34CC5CC(CC(C5)C3)C4)n2)n1	-1.2	-18.6%	-9.3%	-2.4
O=C(N/N=C/c1ccc(Cl)cc1)c1cc(-c2cccnc2)nc2ccccc12	-4.2	nt	-3.2%	10.1
COc1ccccc1C(=O)NC(=O)COC(=O)c1nc(Cl)ccc1Cl	nt	nt	-9.9%	nt
O=C(COc1ccccc1)Nc1ccccc1Cl	107.6*	nt	1.4%	40.6*
CC1(c2ccc3c(c2)OCCO3)NC(=O)N(CC(=O)Nc2ccccc2)C1=O (stereo unspecified)	nt	nt	-10.8%	nt
C/C(=N\NC(=O)C1COc2ccccc2O1)c1ccccn1 (stereo unspecified)	23.9	-41.5%	29.9%	15.6*
O=C(Cc1noc2ccccc12)Nc1ccc(Cl)cc1	21.8	-34.8%	-12.3%	35.0*
CCOc1ccc(-c2cc(NC(=O)c3c(F)cccc3F)c(C(=O)O)s2)cc1	39.5*	-3.9%	-3.8%	10.8
O=C(Nc1cccc2cccnc12)OCc1ccccc1	49.8	nt	nt	30.4*
SMILES	Shiga toxin inh	NS1 function inh	SARS PLP yeast	Cycloheximide cs
COc1ccc(NS(=O)(=O)c2ccc3c(c2)CCN3C(=O)CCC(=O)O)cc1OC	64.4*	1.4%	-0.5%	32.9*
O=C(Nc1ccc(NC(=S)NC(=O)c2ccco2)cc1)c1ccccc1	25.4	-9.6%	-23.9%	0.8
COCc1cc(=O)[nH]c(Nc2nc3ccccc3o2)n1	64.9*	-35.5%	0.6%	61.3*
CN(CC(=O)NCCc1ccccc1)S(=O)(=O)c1ccc(Br)s1	46.4*	-12.9%	0.6%	27.7*
Cc1cc(C)c(C#N)c(SC(C(=O)NC(C)(C)C)c2ccccc2)n1 (stereo unspecified)	-7.4	2.1%	-0.2%	-2.9
NC(=O)CN1CC(c2ccccc2)CC1=O (stereo unspecified)	-17.2	6.0%	-0.4%	-5.2
Cc1ccc(NC(=O)c2noc3c2CCCCC3)cc1C	107.2*	1.0%	-5.4%	42.7*
Cc1cc(C(F)(F)F)c2c(n1)sc1c(O)cc(=O)[nH]c12	-16.0	29.0%	13.3%	-2.7
Cc1c(C(=O)N2CCc3ccccc3C2)oc2ccccc12	74.1*	-32.6%	6.1%	38.6*
Cn1c(NN)nc2ccccc2c1=O	33.1*	3.2%	0.3%	36.5*
Cc1ccc(NC(=O)Cc2ccccc2F)cc1S(=O)(=O)N1CCCCCC1	nt	nt	1.1%	nt

From PubChem BioAssay
